Our source for the growth values is PubChem BioAssay (NCI).

About 83,000 compounds went through this panel and 20% of them were active in at least one assay; those are over-represented in the sample as a whole.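 Growth was measured after 48 h exposure to one concentration of compound in 96-well plates. Values under 10 count as active.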 Unmarked numbers belong to inactive results. The source made the active and inactive calls.

This assay relates to NCI-H522 lung. As to the kind of experiment: NCI-60 one-dose screen, 48 h (100 = growth as untreated, 0 = no growth, -100 = all killed). The conditions noted are these: 10 µM unless noted.
On to `CCOc1ccc(NC(=O)CSc2oc(-c3ccccc3)nc2S(=O)(=O)c2ccc(C)cc2)cc1`, for which the growth was 83.8%.

Take `O=C(/C=C/c1cccc(Cl)c1)c1ccc(Nc2nc(Nc3ccc(F)cc3)nc(Nc3ccc(Cl)cc3)n2)cc1`: the growth was 102%. With `Cn1c(I)c(C#CCO[Si](C)(C)C(C)(C)C)c(=O)[nH]c1=O`, the growth was 74.2%. Consider `CC(=O)Oc1ccc(C)cc1C`, for which the growth is 101%. On to `COc1cc(C2CC(c3ccc(Nc4nc(Nc5ccc(Cl)cc5)nc(Nc5ccc(Cl)cc5)n4)cc3)=NN2C(C)=O)cc(OC)c1OC` (centres undefined), for which the growth is 86.8%.

On to `c1cnc2c(-c3nc4ccc5[nH]ncc5c4c4c3CCCC4)c[nH]c2c1`, for which the growth is -23.3% (active). For the molecule `COc1ccc(/C=C/C(=O)c2cc3c(N)c(C(=O)Nc4cccc5ccccc45)sc3nc2C)cc1`, the growth is 26.1%. Then `O=C1/C(=C/c2ccc([N+](=O)[O-])cc2)COc2ccc(O)cc21`, with 62.2%. Regarding `CCOCCNC1=C(Cl)C(=O)c2ccccc2C1=O`, the growth was 82.9%. `CCN(CC)c1ccc(\C=N/N=C(N)/C(N)=N\N=C/c2ccc(N(CC)CC)cc2)cc1`: the growth was 92.2%. To `CSc1nc2ccccc2cc1/C=C1/C=C(c2ccccc2)NC1=O` belongs 74.6%; to `Cn1cc(-c2ccc3nc(-c4ccc(CC(=O)ONc5cc(C(C)(C)C)on5)cc4)cnc3c2)cn1`, 39.4%; to `Nc1ncnc2c1C(c1ccccc1)c1ccc3ccccc3c1O2` (centres undefined), 53.8%. For the molecule `N#Cc1nc(-c2ccc(F)cc2)oc1S(=O)(=O)N1CCOCC1`, the growth was -33.8% (active).
